# Results from PubChem BioAssay.
# Activity calls are given as the source filed them.
# How the values were obtained:
# [1] = test system: Human papillomavirus type 1a protein E7 (residues 44-93); assay: HPV1a E7 fragment binders on microarrays, primary screen, biochemical, small-molecule microarray, residues 44-93, 635 nm fluorescence (AID 1108); conditions: small-molecule microarray binding, fluorescence 635 nm; higher = more signal;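 also: E7 fragment applied at 1 µg/mL in TBST for 1 h at 4 C; score combines spot fluorescence with its signal to noise ratio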
# [2] = modulators of HCV replicon luciferase signal, primary screen, HCV replication inhibitor project, Huh7 cells, luciferase reporter (AID 1109); conditions: 48 h, higher = more signal;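 also: huh7 hepatoma cells harbouring a luciferase neomycin HCV replicon reporter; luciferase luminescence as measure of HCV replicon replication; test concentration not given here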
# [3] = molecular target: Left-right determination factor 2 (Homo sapiens) (UniProt O00292); assay: LEFTY2 binders on small-molecule microarrays, primary screen, biochemical, small-molecule microarray, 635 nm fluorescence scan (AID 1110); conditions: LEFTY2 binding, higher = more signal
# [4] = molecular target: Calmodulin-1 (Homo sapiens) (UniProt P0DP23); assay: CALM1 binders on microarrays, EGTA buffer, profiling panel, biochemical, small-molecule microarray, Cy5-labelled CALM1 (AID 1111); conditions: Cy5-CALM1 binding fluorescence, higher = more signal;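 also: labelled calmodulin applied in Tris saline Tween buffer holding calcium plus EGTA and DTT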
# [5] = molecular target: Calmodulin-1 (Homo sapiens) (UniProt P0DP23); assay: calcium-bound CALM1 binders on microarrays, profiling panel, artefact control for SMM control-protein annotation, biochemical, small-molecule microarray, Cy5-labelled CALM1, plus calcium (AID 1112); conditions: Cy5-CALM1 binding fluorescence, higher = more signal;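 also: score merges spot fluorescence with signal to noise from triplicate slides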
# [6] = small-molecule microarray binders of probe aWnt5a, primary screen, biochemical, biotinylated probe, 635/667 nm fluorescence (AID 1113); conditions: higher = more signal;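 also: score merges 667 nm fluorescence intensity with signal-to-noise per printed feature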
# [7] = small-molecule microarray binders of probe aShh, primary screen, biochemical, biotinylated probe, 635/667 nm fluorescence (AID 1114); conditions: higher = more signal;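 also: probe is biotin-labelled aShh protein from a stem cell growth factor screen; measures binding of labelled protein to compounds printed on the slide; score merges feature fluorescence at 667 nm with signal-to-noise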
# [8] = small-molecule microarray binders of probe aNog, primary screen, biochemical, biotinylated probe, 635/667 nm fluorescence (AID 1115); conditions: higher = more signal;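 also: probe is biotinylated aNog protein used at 0.15 µg/mL for 1 h at 4 C; z-score combines 667 nm fluorescence of each spot with its signal to noise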
# [9] = molecular target: Torsin-1A-interacting protein 1 (Homo sapiens) (UniProt Q5JTV8); assay: LAP1 binders from COS7 cell lysate, primary screen, small-molecule microarray, 635/667 nm fluorescence (AID 1116); conditions: COS7-hLAP1 lysate binding, 635 nm fluorescence, higher = more signal
# [10] = molecular target: Alpha-bungarotoxin (Bungarus multicinctus) (UniProt P60615); assay: alpha-bungarotoxin binders on microarray, profiling panel, artefact control for SMM control protein annotation, biochemical, small-molecule microarray, Alexa647 label, 635/667 nm fluorescence (AID 1117); conditions: alpha-BTX-A647 binding fluorescence, higher = more signal
# Albumin (Bos taurus) = Albumin (Bos taurus) (UniProt P02769); assay: bovine serum albumin binders on microarray, profiling panel, artefact control for SMM control protein annotation, biochemical, small-molecule microarray, Alexa647 label, 635/667 nm fluorescence (AID 1118); conditions: BSA-A647 binding, fluorescence 635 nm, higher = more signal;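 also: score merges 667 nm emission intensity and signal-to-noise per printed compound spot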
# [11] = small-molecule microarray binders of probe aXIP, primary screen, biochemical, NeuroSMM set, 635/667 nm fluorescence (AID 1119); conditions: higher = more signal, called active from +8 up or from −8 down;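 also: probe is the protein aXip251-270 applied at 1 µg/mL to compound-printed slides; binding of probe to printed compounds measured as 667 nm fluorescence plus signal to noise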
# [12] = small-molecule binders of probe aNOTCH3, primary screen, biochemical, small-molecule microarray, 635/667 nm fluorescence (AID 1120); conditions: higher = more signal;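 also: probe is a biotin-tagged antibody raised against NOTCH3 rather than NOTCH3 protein; score merges spot fluorescence near 667 nm with spot signal to noise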
# [13] = small-molecule binders of probe aNOTCH2, primary screen, biochemical, small-molecule microarray, 635/667 nm fluorescence (AID 1121); conditions: higher = more signal;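 also: score merges feature fluorescence read at 667 nm with its signal to noise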
# [14] = molecular target: Carbonic anhydrase 2 (Homo sapiens) (UniProt P00918); assay: CAII small-molecule binders, profiling panel, biochemical, small-molecule microarray, Alexa647-labelled CAII (AID 1122); conditions: CAII-A647 binding fluorescence, higher = more signal
# [15] = COS7 lysate on small-molecule microarray, probe aHis, 635 nm (AID 1123); conditions: COS7 cell lysate, fluorescence, higher = more signal;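 also: z-score combines 667nm fluorescence intensity with signal-to-noise per printed compound spot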
# [16] = compound binding in COS7 lysate, probe aLAP1, primary screen, cell lysate, small-molecule microarray (AID 1124); conditions: probe aLAP1, fluorescence, higher = more signal;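 also: lysate comes from COS7 cells expressing LAP1 and is applied at 0.3 µg/mL; score merges spot fluorescence near 667 nm with signal-to-noise over triplicate slides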
# Sam68 (KHDRBS1) = assay: Sam68 small-molecule binders, primary screen, biochemical, small-molecule microarray, 635 nm fluorescence (AID 1125); conditions: small-molecule microarray binding, higher = more signal;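 also: score merges 667 nm channel intensity with signal to noise over triplicate slides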
# [17] = test system: Chordin-like protein 2 (CHRDL2); assay: CHRDL2 small-molecule binders, primary screen, biochemical, small-molecule microarray, 635 nm fluorescence (AID 1126); conditions: small-molecule microarray binding, fluorescence 635 nm; higher = more signal;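 also: printed compound slides probed with Chrdl2 protein at 4 µg/mL for 1 h at 4 C; score merges 667 nm emission intensity with signal to noise over three replicate slides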
# [18] = molecular target: Concanavalin-A (Canavalia ensiformis) (UniProt P02866); assay: ConA small-molecule binders, primary screen, artefact control for SMM control protein annotation, biochemical, small-molecule microarray, Alexa647 label, 635 nm (AID 1127); conditions: ConA-A647 binding fluorescence, higher = more signal;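 also: z combines 667 nm emission intensity with signal-to-noise across three replicate slides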
# Chain of Concanavalin-A (Canavalia ensiformis) (P02866 whole entry, looked up): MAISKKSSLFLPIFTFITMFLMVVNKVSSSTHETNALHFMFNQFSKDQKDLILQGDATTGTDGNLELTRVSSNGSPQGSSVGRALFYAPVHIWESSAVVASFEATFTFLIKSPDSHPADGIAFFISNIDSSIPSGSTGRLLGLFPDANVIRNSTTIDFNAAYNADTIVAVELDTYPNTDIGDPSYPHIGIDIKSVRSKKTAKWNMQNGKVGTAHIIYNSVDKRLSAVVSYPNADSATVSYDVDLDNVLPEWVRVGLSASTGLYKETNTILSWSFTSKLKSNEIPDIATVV
# Chain of Albumin (Bos taurus) (P02769 whole entry, looked up): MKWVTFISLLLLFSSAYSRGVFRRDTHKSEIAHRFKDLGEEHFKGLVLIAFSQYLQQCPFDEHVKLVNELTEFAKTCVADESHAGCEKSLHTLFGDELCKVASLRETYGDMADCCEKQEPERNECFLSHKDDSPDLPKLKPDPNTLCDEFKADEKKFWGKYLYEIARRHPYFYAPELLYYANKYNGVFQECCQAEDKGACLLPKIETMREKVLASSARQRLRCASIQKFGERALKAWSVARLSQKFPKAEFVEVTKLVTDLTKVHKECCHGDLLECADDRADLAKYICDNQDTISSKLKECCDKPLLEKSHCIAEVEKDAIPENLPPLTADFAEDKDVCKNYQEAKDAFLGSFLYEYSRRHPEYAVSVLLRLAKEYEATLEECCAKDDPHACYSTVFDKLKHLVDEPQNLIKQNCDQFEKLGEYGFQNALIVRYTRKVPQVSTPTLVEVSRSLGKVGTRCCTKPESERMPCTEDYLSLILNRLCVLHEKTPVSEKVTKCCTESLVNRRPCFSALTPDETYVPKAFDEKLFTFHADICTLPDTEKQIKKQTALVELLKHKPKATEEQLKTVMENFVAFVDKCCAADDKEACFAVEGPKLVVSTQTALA
# Chain of Alpha-bungarotoxin (Bungarus multicinctus) (P60615 whole entry, looked up): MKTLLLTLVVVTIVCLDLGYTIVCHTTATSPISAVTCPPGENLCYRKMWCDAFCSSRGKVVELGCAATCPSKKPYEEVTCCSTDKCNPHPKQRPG
# Chain of Torsin-1A-interacting protein 1 (Homo sapiens) (Q5JTV8 whole entry, looked up): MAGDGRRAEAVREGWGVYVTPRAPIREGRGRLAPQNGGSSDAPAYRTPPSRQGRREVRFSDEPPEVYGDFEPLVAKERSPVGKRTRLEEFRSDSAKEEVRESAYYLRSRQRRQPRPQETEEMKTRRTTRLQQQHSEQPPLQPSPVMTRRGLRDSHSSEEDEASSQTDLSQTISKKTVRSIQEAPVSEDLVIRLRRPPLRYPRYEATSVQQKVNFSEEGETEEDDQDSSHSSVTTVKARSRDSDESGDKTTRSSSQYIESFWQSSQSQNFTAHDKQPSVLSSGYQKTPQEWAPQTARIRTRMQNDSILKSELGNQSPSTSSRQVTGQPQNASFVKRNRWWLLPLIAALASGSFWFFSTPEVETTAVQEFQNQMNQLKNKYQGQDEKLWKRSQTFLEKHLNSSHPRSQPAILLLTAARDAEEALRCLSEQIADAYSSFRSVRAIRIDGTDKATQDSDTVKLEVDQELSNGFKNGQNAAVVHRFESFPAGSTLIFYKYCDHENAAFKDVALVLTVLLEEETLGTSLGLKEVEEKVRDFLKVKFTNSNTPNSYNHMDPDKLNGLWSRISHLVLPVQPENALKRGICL
# Chain of Left-right determination factor 2 (Homo sapiens) (O00292 whole entry, looked up): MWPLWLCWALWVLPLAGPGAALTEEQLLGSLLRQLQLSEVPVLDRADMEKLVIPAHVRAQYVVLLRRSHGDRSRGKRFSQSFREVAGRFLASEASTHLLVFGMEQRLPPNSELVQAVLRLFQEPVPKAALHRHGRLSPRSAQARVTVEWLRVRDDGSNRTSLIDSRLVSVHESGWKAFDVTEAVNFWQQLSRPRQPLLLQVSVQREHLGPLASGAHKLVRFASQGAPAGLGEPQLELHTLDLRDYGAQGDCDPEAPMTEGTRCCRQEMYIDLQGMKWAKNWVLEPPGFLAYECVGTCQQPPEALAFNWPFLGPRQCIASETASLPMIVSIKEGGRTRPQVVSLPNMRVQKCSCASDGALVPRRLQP
Compound,composite z-score [1],z-score [2],composite z-score [3],composite z-score [4],composite z-score [5],composite z-score [6],composite z-score [7],composite z-score [8],composite z-score [9],composite z-score [10],composite z-score (Albumin (Bos taurus)),composite Z-score [11],composite z-score [12],composite z-score [13],composite z-score [14],composite z-score [15],composite z-score [16],composite z-score (Sam68 (KHDRBS1)),composite z-score [17],composite z-score [18]
CCOC(=O)C[C@H]1[C@H](OC(=O)c2ccccc2-c2ccccc2)[C@@H](NC(=O)C2CCCCC2)c2cc(OCCCO)ccc2N1C(=O)c1ccccc1,0.0771,-1.4,1.13,-0.0784,-0.083,-0.213,-0.283,-0.0502,0.584,0.148,0.576,0.909 (inactive),-0.0647,-0.0784,0.393,0.68,-0.175,0.692,0.173,0.404
CC(C)[Si]1(C(C)C)O[C@@H](c2ccccc2)c2cc(C3CC3)nc(-c3ccc(Oc4ccccc4)cc3)c21,-0.266,-0.176,-0.436,-0.395,0.89,-0.0758,-0.214,-0.158,0.0613,-0.789,-1.01,-0.233 (inactive),-0.157,-0.125,-0.289,-0.346,-0.0034,-0.906,-0.408,-1.27
Cc1ccc(S[C@]2(C(=O)NC(C)C)CC(=O)N(Cc3cc(C(F)(F)F)cc(C(F)(F)F)c3)[C@@H]2c2ccc(CO)cc2I)cc1,0.785,-0.563,-0.832,-0.502,-0.384,-0.132,0.0815,-0.036,-0.596,0.57,-1.25,0.0296 (inactive),-0.313,-0.14,0.788,1.31,0.917,-0.733,-1.21,-0.442
CC(C)[Si](OCC[C@H]1O[C@]2(C(=O)N(Cc3ccccc3)c3ccccc32)[C@@H](C)[C@@H]1[Si](C)(C)O)(C(C)C)C(C)C,0.161,-1.22,-0.261,0.214,0.3,-0.216,0.0204,0.0073,0.153,-0.513,0.114,-0.0745 (inactive),0.0026,-0.148,0.191,0.379,0.0893,0.0631,-0.0644,0.367
CO[C@H]1COC(=O)[C@@H](Cc2ccccc2)NC(=O)[C@@H](C)COC(=O)CC=C[C@@H]1C,-0.661,0.413,0.831,-2.36,-2.14,-0.133,-0.124,-0.234,-0.0159,-0.39,-1.03,-0.179 (inactive),-0.095,-0.14,-0.498,-0.875,-0.422,-0.0602,1.24,-0.773
CC(C)[Si](OCCCNS(=O)(=O)c1ccc(Br)cc1)(C(C)C)C(C)C,0.186,-2.89,0.76,1.19,-0.371,0.037,-0.0553,0.0379,0.928,-0.249,0.406,-0.495 (inactive),0.107,-0.0877,0.0774,0.468,0.194,1.33,0.29,1.08
COc1ccc(CCN2C(=O)[C@@]3(c4ccc([N+](=O)[O-])cc4)CC(=O)N(CC45CC6CC(CC(C6)C4)C5)[C@@H]3c3ccc(CO)cc32)cc1,-0.047,-0.673,0.16,0.207,-0.474,-0.0101,-0.181,-0.476,0.352,0.119,-0.181,0.653 (inactive),0.323,0.0437,0.446,1.38,-0.415,0.644,0.569,0.402
COC(=O)Cn1c(C(=O)N2CCCC2)cc2c1C[C@H]1CN(C(=O)c3ccccc3)[C@@](Cc3ccc(OC)cc3)(C(=O)OC)[C@@H]21,1.44,-1.21,-0.304,1.55,0.367,0.129,0.593,1.83,0.478,0.841,0.92,1.09 (inactive),0.707,0.375,0.587,2.68,-0.268,0.931,0.207,0.73
CO[C@@H]1COC(=O)[C@@H]2CCCN2C(=O)CC=C[C@@H](C)[C@H](OC)COC(=O)[C@@H]2CCCN2C(=O)CC=C[C@H]1C,-0.699,0.47,0.402,-1.35,-2.31,-0.156,-0.2,-0.201,-0.233,-1.09,-1.36,-0.286 (inactive),-0.0699,-0.141,-0.439,-0.422,0.169,-0.149,1.36,-0.512
CO[C@H]1COC(=O)[C@H](C)NC(=O)CC=C[C@@H](C)[C@H](NS(=O)(=O)c2ccc(C)cc2)COC(=O)CC=C[C@@H]1C,-0.9,-0.05,0.285,-1.11,-1.46,-0.137,-0.0709,-0.12,0.368,-0.555,-0.524,0.0426 (inactive),-0.152,-0.146,0.651,-0.616,-0.177,-1.03,1.41,-0.206
CN(C)c1ccc(C(O)C2C=CC3C(=O)NC(=O)C3N2Nc2ccc(Cl)cc2Cl)cc1 (stereo not given),1.36,-0.0428,-1.14,0.615,-0.327,0.0328,0.0993,1.21,0.0689,0.359,0.667,0.66 (inactive),0.0961,0.046,0.735,2.51,0.305,0.708,-0.0762,0.332
